In the OligoGym collection one finds sensor-assay potency score (higher = more potent) data, which are given here for 40 sequences.
Also: reference of the scale not given here.

For the first test, the target named is TMEM130. In words: pooled miR-30 sensor sort-seq; sequence = guide strand. Particulars: shRNA.
As to TTTATTTAGCAACAATGGCAGT, the sensor-assay potency score (higher = more potent) was -0.968. In turn, ATAGTTATAATAGACCACGGAG came in with a sensor-assay potency score (higher = more potent) of -0.516.

Sequence TAGAGAAACAAGGCGGTCTTGA had a sensor-assay potency score (higher = more potent) of 0.529. As for TTCTGCTTCACAGCCCTCGTGG, the sensor-assay potency score (higher = more potent) was -0.803. The sequence TTGCCAGTAAGCACCAGCGGGG yielded a sensor-assay potency score (higher = more potent) of -1.3.

TTGGAAGGTCTGAATTAGGGTG came in with a sensor-assay potency score (higher = more potent) of 0.0908. The sequence TATGTGTACAACCTTTAGTTAT had a sensor-assay potency score (higher = more potent) of -1.54. Regarding TATTGTCTCAGCCACAGCCCAG, the sensor-assay potency score (higher = more potent) was -1.4. Still for that read-out and setting: the value for TTGCTGAGTGGCATTCCGCAGG was -0.984.

A further test addresses TMEM140. Described as above. Particulars: shRNA.
For the sequence ATGCTCATGAACAGCAGCTGGT, the sensor-assay potency score (higher = more potent) was -1.09.

For the sequence AAGAGCGTAAAACATCAGGCAG, the sensor-assay potency score (higher = more potent) is -0.966.

With ATGAACAGCAGCTGGTCGCGCC, the sensor-assay potency score (higher = more potent) is -1.18.

The sequence TAGAAGCCGATTCTCAGGTTGG registered a sensor-assay potency score (higher = more potent) of -0.232. In turn, TATGATGCTCATGAACAGCAGC showed a sensor-assay potency score (higher = more potent) of -0.769. For TGCTCATGAACAGCAGCTGGTC, the sensor-assay potency score (higher = more potent) was -1.48. TTATAGAAGCCGATTCTCAGGT returned a sensor-assay potency score (higher = more potent) of 0.174.

TCTCTCATCACTGTTGCACTGG had a sensor-assay potency score (higher = more potent) of 0.0267. In the case of TGACACTGTAGGGTGCTGGTGT, the sensor-assay potency score (higher = more potent) was 0.184. ATCACGAGGACTATGATGCTCA: the sensor-assay potency score (higher = more potent) is -0.61. TGTACTAAGAAGTCACAGGTGC showed a sensor-assay potency score (higher = more potent) of 0.194. The same measure, in the same setting: the value for TATAGAAGCCGATTCTCAGGTT was 0.501.

The next test has as its target TMEM147. The test is described as above. The following applies: shRNA.
In the case of TAGAGCTGCCCAACTGCCCAGC, the sensor-assay potency score (higher = more potent) was -1.02.

In the case of TATCAGGTCTGCCACATCCACG, the sensor-assay potency score (higher = more potent) is -1.57. Turning to TTGTACTCGGACAGGCCGCTGC, the sensor-assay potency score (higher = more potent) was -1.

On to TCTGGATGTACTTCCAGTCAAA, for which the sensor-assay potency score (higher = more potent) was -1.49.

TTATCATCCAGACCTGAGCAGA displayed a sensor-assay potency score (higher = more potent) of -0.978. Sequence TCATAGCGTGTTATCATCCAGA displayed a sensor-assay potency score (higher = more potent) of -0.557. Still for that read-out and setting: the value for TGTGGTACAGATCATAGCGTGT was -0.505.

In turn, TTGGAGTCTATGCTCATCTGGA had a sensor-assay potency score (higher = more potent) of -0.274. The same measure, in the same setting: the value for TAGACCTATCAGGTCTGCCACA was -1.51.

In the case of TTGTAGGTGATGAAGTAGGGGA, the sensor-assay potency score (higher = more potent) is -0.423. In turn, TAATGGACCAGACTGATGTTGG yielded a sensor-assay potency score (higher = more potent) of -0.822.

The next test deals with TMEM156. The test is described as above. The following applies: shRNA.
Take TACACTGAAGTTAAAGTGCTGA: the sensor-assay potency score (higher = more potent) is 0.144.

Sequence TTTGTCTCTATGACTCTGCCAC gave a sensor-assay potency score (higher = more potent) of -0.207. Same read-out and setting: the value for TTTATCGATTTCTCCTTGCTTG was 0.0129; that for TTCCTGAGAAATAAAATCCATG was -1.19. As to AATGTGTATACAATCATTCGGG, the sensor-assay potency score (higher = more potent) is -0.0136.

Turning to TTGTTGATCTTCCAGTGTGGTT, the sensor-assay potency score (higher = more potent) is -1.08.

As to TAGTTTATCGATTTCTCCTTGC, the sensor-assay potency score (higher = more potent) is -0.128. The sequence TTTTATATCCATCTCCAGGTGC registered a sensor-assay potency score (higher = more potent) of -0.346.
